A number with no mark means an inactive call. Active and inactive are the calls of the source. No stated cut-off is given here; in the data, active means nuclear beta-catenin stimulation mostly above about 4.2% (no sharp cut-off); inactive means mostly below about 10%. Non-standard residues stand in square brackets, D forms with d. Residues, ends and D or L forms follow the SMILES beside them. pGlu = O=C1CC[C@@H](C(=O)O)N1
assay: stimulators of nuclear beta-catenin in C2C12, primary screen, imaging, WNT3A-conditioned medium, mouse C2C12, NPC library (AID 1117326); conditions: at 10 µM, active compounds read high; further: reference of the scale not given here

**Q.** For `Cc1cccc(C)c1NC(=O)CN(CC(=O)O)CC(=O)O`, which nuclear beta-catenin stimulation is on record?
**A.** Its nuclear beta-catenin stimulation is 0.4%.

**Q.** For `CCCCCCCCCCOCC(O)CN` (centres undefined), which nuclear beta-catenin stimulation is on record?
**A.** The nuclear beta-catenin stimulation was 49.7% (active).

**Q.** With `Nc1ccc([N+](=O)[O-])c(C(F)(F)F)c1` as the compound, how does the nuclear beta-catenin stimulation read?
**A.** Its nuclear beta-catenin stimulation is 0.5%.

**Q.** Which nuclear beta-catenin stimulation does the source give for `CC1(C)OC[C@@H]2O[C@@]3(C(=O)O)OC(C)(C)O[C@H]3[C@@H]2O1` here?
**A.** Its nuclear beta-catenin stimulation is -1.7%.

**Q.** For `CC(O)CCCCn1c(=O)c2c(ncn2C)n(C)c1=O` (centres undefined), which nuclear beta-catenin stimulation is on record?
**A.** The nuclear beta-catenin stimulation was -0.6%.

**Q.** For `CC(=O)OC[C@H]1O[C@@](COC(C)=O)(O[C@H]2O[C@H](COC(C)=O)[C@@H](OC(C)=O)[C@H](OC(C)=O)[C@H]2OC(C)=O)[C@@H](OC(C)=O)[C@@H]1OC(C)=O`, which nuclear beta-catenin stimulation is on record?
**A.** Its nuclear beta-catenin stimulation is 0.3%.

**Q.** Which nuclear beta-catenin stimulation does the source give for `CCc1oc2ccccc2c1C(=O)c1cc(I)c(O)c(I)c1` here?
**A.** Its nuclear beta-catenin stimulation is 4.9%.

**Q.** With `CCCCC(C)(O)CC=C[C@H]1[C@H](O)CC(=O)[C@H]1CCCCCCC(=O)OC` (some centres undefined) as the compound, how does the nuclear beta-catenin stimulation read?
**A.** Its nuclear beta-catenin stimulation is -0.9%.

**Q.** Which nuclear beta-catenin stimulation does the source give for `O=C1c2ccccc2CCc2ccccc21` here?
**A.** Its nuclear beta-catenin stimulation is 0.9%.

**Q.** Which nuclear beta-catenin stimulation does the source give for `Nc1c(NC/C=C\COc2cc(CN3CCCCC3)ccn2)c(=O)c1=O` here?
**A.** The nuclear beta-catenin stimulation was 0.1%.

**Q.** For `Oc1ccccc1-c1nnco1`, which nuclear beta-catenin stimulation is on record?
**A.** The nuclear beta-catenin stimulation was 0.3%.

**Q.** For `C=CCNc1nc(NCC=C)nc(N2CCN(C(c3ccc(F)cc3)c3ccc(F)cc3)CC2)n1`, which nuclear beta-catenin stimulation is on record?
**A.** The nuclear beta-catenin stimulation was 0.3%.

**Q.** Which nuclear beta-catenin stimulation does the source give for `O=Cc1ccccc1C=O` here?
**A.** The nuclear beta-catenin stimulation was -0.8%.

**Q.** With `CC(=O)OC[C@H]1O[C@@H](n2ncc(=O)[nH]c2=O)[C@H](OC(C)=O)[C@@H]1OC(C)=O` as the compound, how does the nuclear beta-catenin stimulation read?
**A.** Its nuclear beta-catenin stimulation is 14%.

**Q.** For `Oc1cccc(O)c1O`, which nuclear beta-catenin stimulation is on record?
**A.** The nuclear beta-catenin stimulation was 5%.

**Q.** With `CCCC(=O)O[C@]1(C(=O)CC)CC[C@H]2[C@@H]3CCC4=CC(=O)CC[C@]4(C)[C@H]3[C@@H](O)C[C@@]21C` as the compound, how does the nuclear beta-catenin stimulation read?
**A.** Its nuclear beta-catenin stimulation is -0.2%.

**Q.** Which nuclear beta-catenin stimulation does the source give for `OCCCc1ccccc1` here?
**A.** Its nuclear beta-catenin stimulation is 1.8%.

**Q.** Which nuclear beta-catenin stimulation does the source give for `CC(C)C(=O)Nc1cccc(C2CN3CCSC3=N2)c1` (centres undefined) here?
**A.** The nuclear beta-catenin stimulation was 1.5%.

**Q.** Which nuclear beta-catenin stimulation does the source give for `CCNC(=O)[C@@H]1CCCN1C(=O)[C@H](CCCN=C(N)N)NC(=O)[C@H](CC(C)C)NC(=O)CNC(=O)[C@H](Cc1ccc(O)cc1)NC(=O)[C@H](CO)NC(=O)[C@H](Cc1c[nH]c2ccccc12)NC(=O)[C@H](Cc1cnc[nH]1)NC(=O)[C@@H]1CCC(=O)N1` ([pGlu]HWSYGLRP-NHEt) here?
**A.** The nuclear beta-catenin stimulation was 0.5%.

**Q.** With `CN1CC(O)c2cc(N=NC(N)=O)c(O)cc21` (centres undefined) as the compound, how does the nuclear beta-catenin stimulation read?
**A.** The nuclear beta-catenin stimulation was 1.3%.

**Q.** With `C[C@@H]1C[C@H]2[C@@H]3CCC4=CC(=O)C=C[C@]4(C)[C@@]3(F)[C@@H](O)C[C@]2(C)[C@@]1(O)C(=O)COC(=O)c1ccncc1` as the compound, how does the nuclear beta-catenin stimulation read?
**A.** The nuclear beta-catenin stimulation was 2.8%.

**Q.** For `c1ccc2[nH]ccc2c1`, which nuclear beta-catenin stimulation is on record?
**A.** Its nuclear beta-catenin stimulation is 0.4%.

**Q.** For `O=C(O)COc1nn(Cc2ccccc2)c2ccccc12`, which nuclear beta-catenin stimulation is on record?
**A.** Its nuclear beta-catenin stimulation is -0.5%.

**Q.** For `C[C@]12C=CC(=O)C=C1[C@@H](F)C[C@@H]1[C@@H]2[C@@H](O)C[C@@]2(C)[C@H]1CC[C@]2(O)C(=O)CO`, which nuclear beta-catenin stimulation is on record?
**A.** Its nuclear beta-catenin stimulation is -1.5%.

**Q.** Which nuclear beta-catenin stimulation does the source give for `O=S(=O)(O)CC(S)CS` (centres undefined) here?
**A.** Its nuclear beta-catenin stimulation is -1%.

**Q.** Which nuclear beta-catenin stimulation does the source give for `CCOC(=O)c1ccc(NC(=O)CN2CCCCC2)cc1` here?
**A.** The nuclear beta-catenin stimulation was 0.5%.

**Q.** Which nuclear beta-catenin stimulation does the source give for `CN1[C@@H]2CC[C@H]1CC(NC(=O)n1c(=O)[nH]c3ccccc31)C2` (some centres undefined) here?
**A.** Its nuclear beta-catenin stimulation is 1.7%.

**Q.** For `Cc1cn([C@@H]2O[C@H](CO)[C@@H](O)[C@H]2F)c(=O)[nH]c1=O`, which nuclear beta-catenin stimulation is on record?
**A.** Its nuclear beta-catenin stimulation is -2.3%.

**Q.** With `Cc1ccc(O)c2ncccc12` as the compound, how does the nuclear beta-catenin stimulation read?
**A.** The nuclear beta-catenin stimulation was 30.3%.

**Q.** With `OCc1ccc(Cl)cc1Cl` as the compound, how does the nuclear beta-catenin stimulation read?
**A.** The nuclear beta-catenin stimulation was 2.2%.

**Q.** For `CN(C)[C@@H]1C(=O)C(C(N)=O)=C(O)[C@@]2(O)C(=O)C3=C(O)c4c(O)cccc4C[C@H]3C[C@@H]12`, which nuclear beta-catenin stimulation is on record?
**A.** The nuclear beta-catenin stimulation was 11%.

**Q.** With `CCS(=O)(=O)c1ccc(OC)c(C(=O)OC)c1` as the compound, how does the nuclear beta-catenin stimulation read?
**A.** The nuclear beta-catenin stimulation was -0.3%.

**Q.** With `OC[C@H]1O[C@@H](n2cnc3c(=S)nc[nH]c32)[C@H](O)[C@@H]1O` as the compound, how does the nuclear beta-catenin stimulation read?
**A.** The nuclear beta-catenin stimulation was -2.5%.

**Q.** For `NS(=O)(=O)c1cc(-c2nn[nH]n2)c(NCc2cccs2)cc1Cl`, which nuclear beta-catenin stimulation is on record?
**A.** The nuclear beta-catenin stimulation was -3%.

**Q.** Which nuclear beta-catenin stimulation does the source give for `Cc1cc(CCCOc2c(C)cc(-c3noc(C(F)(F)F)n3)cc2C)on1` here?
**A.** Its nuclear beta-catenin stimulation is 9.7%.

**Q.** With `Cc1c(C)n(Cc2ccccc2)c2ccc(C(=O)OCCN(C)C)cc12` as the compound, how does the nuclear beta-catenin stimulation read?
**A.** Its nuclear beta-catenin stimulation is 12.1%.

**Q.** For `O=C1NC(c2ccccc2)(c2ccccc2)C(=O)N1COP(=O)(O)O`, which nuclear beta-catenin stimulation is on record?
**A.** Its nuclear beta-catenin stimulation is 1.6%.

**Q.** For `CC(C)=CCC/C(C)=C/CC/C(C)=C/C(=O)OCC(=O)[C@@]1(O)CC[C@H]2[C@@H]3CCC4=CC(=O)C=C[C@]4(C)[C@H]3[C@@H](O)C[C@@]21C`, which nuclear beta-catenin stimulation is on record?
**A.** The nuclear beta-catenin stimulation was -1%.

**Q.** For `O=C1CC[C@H](C(=O)N2CCCCC2)N1`, which nuclear beta-catenin stimulation is on record?
**A.** The nuclear beta-catenin stimulation was 1.7%.
